Calls of active or inactive are those of the source. Unless noted, how the calls were made is not given here.
Key:
[1] = system: Wnt5a (protein binding on small-molecule microarray); experiment: small molecules binding Wnt5a protein – biophysical, small-molecule microarray, 635/667 nm fluorescence, primary screen (AID 1142); conditions: 635 nm fluorescence, higher = more signal;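 further: fluorescence read at 667 nm with signal to noise per printed feature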
[2] = ATP-based viability of Huh7 replicon cells – cell-based, CellTiter-Glo luminescence, basal, 48 h, cytotoxicity control for HCV replication inhibitor project, primary screen (AID 1143); conditions: higher = more signal, called active from +8 up or from −8 down;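 further: Huh7 hepatoma cells carrying a hepatitis C replication reporter with no stimulus; test concentration not given here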
[3] = Pseudomonas biofilm growth suppression – PAO1 strain, BacTiter-Glo luminescence, LB-PBS, primary screen (AID 1144); conditions: P. aeruginosa PAO1 biofilm, 12 h, higher = more signal
[4] = basal CRE-LacZ reporter activity in PC12 – cell-based, unstimulated, primary screen (AID 1145); conditions: no forskolin, luminescence, 4.5 h, higher = more signal, called active from +8 up or from −8 down
[5] = forskolin-driven CRE-LacZ activity in PC12 – cell-based, CRE-LacZ reporter, forskolin-stimulated, primary screen (AID 1146); conditions: luminescence, 4.5 h, higher = more signal, called active from +8 up or from −8 down;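 further: PC12 cells with 6xCRE LacZ reporter stimulated by forskolin 10 µM; beta-galactosidase reporter signal reflecting CREB driven transcription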
[6] = target: Streptavidin (Streptomyces avidinii) (UniProt P22629); experiment: compounds binding control protein streptavidin – biophysical, small-molecule microarray, 635/667 nm fluorescence, artefact control for SMM compound annotation, primary screen (AID 1147); conditions: higher = more signal;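 further: signal reflects streptavidin binding to arrayed compounds as a control protein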
Chain of Streptavidin (Streptomyces avidinii) (P22629 whole entry, looked up): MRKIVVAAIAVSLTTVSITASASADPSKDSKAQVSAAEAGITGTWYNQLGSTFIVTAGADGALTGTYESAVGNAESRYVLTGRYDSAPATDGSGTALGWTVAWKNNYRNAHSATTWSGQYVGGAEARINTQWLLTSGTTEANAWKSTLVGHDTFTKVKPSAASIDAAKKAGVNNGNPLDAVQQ

[7] = probe aInhba binding on compound microarray – biochemical, small-molecule microarray, 635/667 nm fluorescence, primary screen (AID 1148); conditions: higher = more signal;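 further: score merges 667nm spot fluorescence with signal-to-noise for antibody binding to printed compounds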
[8] = target: Torsin-1A (Homo sapiens) (UniProt O14656); experiment: TOR1A wild-type binding on microarray – cell lysate, small-molecule microarray, lysate, 635/667 nm, primary screen (AID 1149); conditions: COS7 hTOR1A-WT lysate, 635 nm fluorescence, higher = more signal
Chain of Torsin-1A (Homo sapiens) (O14656 whole entry, looked up): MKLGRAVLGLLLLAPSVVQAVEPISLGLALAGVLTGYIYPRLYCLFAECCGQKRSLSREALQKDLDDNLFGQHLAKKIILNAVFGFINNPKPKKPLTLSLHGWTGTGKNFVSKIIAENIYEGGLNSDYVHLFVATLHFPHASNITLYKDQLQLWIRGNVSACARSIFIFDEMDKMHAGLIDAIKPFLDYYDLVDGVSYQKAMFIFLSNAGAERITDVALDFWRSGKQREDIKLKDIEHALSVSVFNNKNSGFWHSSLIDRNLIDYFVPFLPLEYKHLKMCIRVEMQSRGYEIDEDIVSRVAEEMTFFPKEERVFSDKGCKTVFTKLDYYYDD

[9] = target: Torsin-1A (Homo sapiens) (UniProt O14656); experiment: torsin A mutant lysate binding on microarrays – cell lysate, small-molecule microarray, COS7 lysate, 635/667 nm fluorescence, primary screen (AID 1150); conditions: COS7 hTOR1A mutant lysate, 635 nm fluorescence, higher = more signal;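 further: score pools 667 nm emission and signal to noise measuring lysate protein binding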
[10] = system: Sonic hedgehog protein (Shh); experiment: Sonic hedgehog microarray binding compounds – biochemical, small-molecule microarray, 635/667 nm fluorescence, primary screen (AID 1151); conditions: 635 nm fluorescence, higher = more signal;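 further: Shh protein binding to compounds spotted on small-molecule microarray slides; score combines spot fluorescence intensity with signal-to-noise across triplicate slides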
[11] = optical density shifts of acrAB sulA E. coli – strain DRC41, OD650, 48 h, E. coli filamentation inducer project, primary screen (AID 1152); conditions: higher = more signal, called active from +8 up or from −8 down;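 further: E. coli MC1000 strain DRC41 lacking acrAB efflux pump and sulA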
[12] = probe aLefty1 binding on compound microarray – biochemical, small-molecule microarray, 635/667 nm fluorescence, primary screen (AID 1153); conditions: higher = more signal;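 further: score merges spot fluorescence with signal-to-noise ratio from the scanned slide images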
[13] = plasmodial surface anion channel blockers, osmotic lysis – cell-based, P. falciparum Indochina, OD700, 1 h, primary screen (AID 1154); conditions: P. falciparum Indochina infected RBC osmotic lysis, higher = more signal, called active from +8 up or from −8 down
[14] = plasmodial surface anion channel blockers, osmotic lysis – cell-based, P. falciparum Indochina, OD700, 2 h, primary screen (AID 1155);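 further: lysis reports solute entry through the parasite surface anion channel PSAC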; conditions: P. falciparum Indochina infected erythrocytes, higher = more signal, called active from +8 up or from −8 down
[15] = changes in parasitized red cell lysis, either direction – P. falciparum Indochina, OD700, 3 h, PSAC antagonist project, primary screen (AID 1156); conditions: P. falciparum-infected erythrocytes, osmotic lysis, higher = more signal, called active from +8 up or from −8 down
[16] = plasmodial surface anion channel blockers, osmotic lysis – cell-based, P. falciparum Indochina, OD700, 18 h, primary screen (AID 1157); conditions: P. falciparum Indochina infected erythrocytes, osmotic lysis OD700, 18 h; higher = more signal, called active from +8 up or from −8 down
[17] = S6 kinase pathway phospho-S6 level changes – cell-based, A549, cytoblot, luminescence, serum-stimulated, primary screen (AID 1158); conditions: 5 h, higher = more signal;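 further: serum-stimulated A549 lung adenocarcinoma cells; signal is phosphorylated S6 detected by cytoblot immunostaining with HRP secondary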
[18] = target: NADPH oxidase 2 (Homo sapiens) (UniProt P04839); experiment: compounds shifting NOX2 Amplex Red fluorescence – cell-based, HEK293-NOX2, PMA-stimulated, NOX inhibitor project, primary screen (AID 1159); conditions: 45 min, higher = more signal, called active from +8 up or from −8 down; further: test concentration not given here
Chain of NADPH oxidase 2 (Homo sapiens) (P04839 whole entry, looked up): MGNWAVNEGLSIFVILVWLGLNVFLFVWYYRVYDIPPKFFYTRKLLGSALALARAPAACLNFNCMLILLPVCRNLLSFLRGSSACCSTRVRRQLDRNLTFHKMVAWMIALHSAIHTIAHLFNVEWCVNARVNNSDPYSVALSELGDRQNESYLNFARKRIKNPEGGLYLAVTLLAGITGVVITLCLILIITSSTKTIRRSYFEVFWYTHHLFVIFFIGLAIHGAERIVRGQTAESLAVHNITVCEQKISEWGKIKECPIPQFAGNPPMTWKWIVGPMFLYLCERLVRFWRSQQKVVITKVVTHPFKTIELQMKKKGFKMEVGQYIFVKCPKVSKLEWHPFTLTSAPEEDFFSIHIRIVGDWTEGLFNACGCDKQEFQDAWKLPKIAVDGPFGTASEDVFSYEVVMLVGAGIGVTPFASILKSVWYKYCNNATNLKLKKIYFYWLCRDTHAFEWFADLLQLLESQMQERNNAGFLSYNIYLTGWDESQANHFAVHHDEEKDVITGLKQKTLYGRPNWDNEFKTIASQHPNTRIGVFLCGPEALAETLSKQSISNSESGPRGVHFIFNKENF

[19] = target: NADPH oxidase 4 (Homo sapiens) (UniProt Q9NPH5); experiment: compounds shifting NOX4 Amplex Red fluorescence – cell-based, HEK293-NOX4, tetracycline-induced, NOX inhibitor project, primary screen (AID 1160); conditions: HEK293-NOX4, Amplex Red H2O2 fluorescence, 45 min; higher = more signal, called active from +8 up or from −8 down
Chain of NADPH oxidase 4 (Homo sapiens) (Q9NPH5 whole entry, looked up): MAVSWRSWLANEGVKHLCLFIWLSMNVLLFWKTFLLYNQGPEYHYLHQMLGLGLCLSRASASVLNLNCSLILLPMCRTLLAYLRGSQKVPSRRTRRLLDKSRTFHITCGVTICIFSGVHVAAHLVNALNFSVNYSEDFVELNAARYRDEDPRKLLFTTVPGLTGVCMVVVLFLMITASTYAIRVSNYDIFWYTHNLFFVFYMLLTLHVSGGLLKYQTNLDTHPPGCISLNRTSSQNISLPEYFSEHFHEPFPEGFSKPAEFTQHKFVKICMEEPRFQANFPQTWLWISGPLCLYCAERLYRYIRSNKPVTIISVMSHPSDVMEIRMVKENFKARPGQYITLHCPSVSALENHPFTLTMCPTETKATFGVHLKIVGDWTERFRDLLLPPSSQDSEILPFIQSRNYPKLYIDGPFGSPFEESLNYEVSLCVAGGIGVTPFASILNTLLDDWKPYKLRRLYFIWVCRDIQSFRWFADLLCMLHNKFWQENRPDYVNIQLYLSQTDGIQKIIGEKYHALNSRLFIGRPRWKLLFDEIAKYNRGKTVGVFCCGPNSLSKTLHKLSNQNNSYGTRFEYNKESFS

[20] = target: NADPH oxidase 5 (Homo sapiens) (UniProt Q96PH1); experiment: compounds shifting NOX5 Amplex Red fluorescence – cell-based, HEK293-NOX5, NOX inhibitor project, primary screen (AID 1161); conditions: HEK293-NOX5, ionomycin, 45 min, higher = more signal
Chain of NADPH oxidase 5 (Homo sapiens) (Q96PH1 whole entry, looked up): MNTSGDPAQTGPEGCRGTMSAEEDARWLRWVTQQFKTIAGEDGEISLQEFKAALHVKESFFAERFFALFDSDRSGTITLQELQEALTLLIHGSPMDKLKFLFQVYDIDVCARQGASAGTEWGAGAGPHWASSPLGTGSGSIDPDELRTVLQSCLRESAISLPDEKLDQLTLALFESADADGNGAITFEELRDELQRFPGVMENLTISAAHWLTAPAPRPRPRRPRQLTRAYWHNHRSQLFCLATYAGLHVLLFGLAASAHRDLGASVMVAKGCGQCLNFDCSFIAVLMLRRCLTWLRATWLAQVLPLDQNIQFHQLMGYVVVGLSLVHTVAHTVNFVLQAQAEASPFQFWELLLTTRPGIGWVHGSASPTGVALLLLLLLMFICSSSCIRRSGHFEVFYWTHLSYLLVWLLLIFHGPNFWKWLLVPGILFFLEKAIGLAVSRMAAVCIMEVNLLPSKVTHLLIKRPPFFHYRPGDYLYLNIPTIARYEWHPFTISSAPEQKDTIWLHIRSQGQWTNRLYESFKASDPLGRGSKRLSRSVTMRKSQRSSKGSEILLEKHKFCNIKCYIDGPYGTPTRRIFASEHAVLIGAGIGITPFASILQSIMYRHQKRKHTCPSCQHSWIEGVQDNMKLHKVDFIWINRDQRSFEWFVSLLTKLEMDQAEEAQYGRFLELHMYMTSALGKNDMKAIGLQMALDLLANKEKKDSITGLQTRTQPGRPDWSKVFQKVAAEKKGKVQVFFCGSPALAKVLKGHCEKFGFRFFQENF

Row | Structure (SMILES) | composite z-score [1] | z-score [2] | z-score [3] | z-score [4] | z-score [5] | composite z-score [6] | composite z-score [7] | composite z-score [8] | composite z-score [9] | composite z-score [10] | z-score [11] | composite z-score [12] | z-score [13] | z-score [14] | z-score [15] | z-score [16] | z-score [17] | z-score [18] | z-score [19] | z-score [20]
1 | Cc1ccc(S[C@]2(C(=O)NCCN3CCOCC3)CC(=O)N(C3CCCCC3)[C@@H]2c2ccc(CO)cc2)cc1 | -0.0482 | -0.0065 (inactive) | 0.314 (inactive) | 0.802 (inactive) | 0.893 (inactive) | 0.893 | 0.0422 | 0.18 | 0.783 | 0.318 | -0.288 (inactive) | 0.136 | 1.47 (inactive) | 0.502 (inactive) | 0.512 (inactive) | 0.377 (inactive) | -0.667 | 0.444 (inactive) | 1 (inactive) | 0.923
2 | COc1ccccc1CN1C(=O)c2ccccc2[C@](Cc2ccccc2I)(C(=O)NCc2ccccc2)[C@@H]1c1ccc(CO)cc1 | 0.0733 | -0.553 (inactive) | 0.166 (inactive) | -0.412 (inactive) | -0.0005 (inactive) | -0.476 | 0.0627 | 0.999 | 2.06 | -0.197 | -0.0738 (inactive) | 0.183 | 2.14 (inactive) | -0.0098 (inactive) | 0.826 (inactive) | -0.308 (inactive) | -0.266 | 0.102 (inactive) | 0.377 (inactive) | 1.34
3 | CC(C)C[C@@H]1NC(=O)[C@@H]2C[C@H](C(=O)NCCCCN(C)C)[C@H](c3ccc(O)cc3)N2C1=O | -0.341 | 0.446 (inactive) | -0.0311 (inactive) | -0.532 (inactive) | -0.0914 (inactive) | -0.466 | -0.0624 | 0.0266 | -0.271 | 0.273 | -0.0654 (inactive) | -0.0655 | -0.202 (inactive) | -0.241 (inactive) | -0.689 (inactive) | -0.189 (inactive) | 0.0488 | -0.298 (inactive) | 0.167 (inactive) | 0.21
4 | O=C1O[C@@H](c2ccccc2)[C@@H](c2ccccc2)N2[C@@H](c3ccccc3OCCO)[C@]3(C(=O)Nc4ccc(C#CC5(O)CCCCCC5)cc43)[C@@H](C(=O)NC[C@H](O)c3ccccc3)[C@H]12 | 0.602 | -6.25 (inactive) | 0.813 (inactive) | 0.0776 (inactive) | 1.12 (inactive) | 0.329 | 1.09 | -0.179 | 0.251 | 2.17 | -0.95 (inactive) | 1.38 | 1.87 (inactive) | 1.98 (inactive) | -1.02 (inactive) | 1.49 (inactive) | -0.308 | 2.02 (inactive) | 0.973 (inactive) | 2.17
5 | C=CCOC(=O)[C@@H]1[C@H]2C(=O)O[C@H](c3ccccc3)[C@H](c3ccccc3)N2[C@H](c2ccc(OCCOC(=O)[C@H]3C[C@H]4C(=O)N[C@@H](CCCC[N+](C)(C)C)C(=O)N4[C@H]3c3cccc(OCCO)c3)cc2)[C@@]12C(=O)Nc1ccc(I)cc12 | 0.662 | -0.693 (inactive) | -0.0854 (inactive) | 0.289 (inactive) | -0.464 (inactive) | 0.128 | 0.115 | 0.559 | 0.327 | 1.89 | -0.398 (inactive) | 0.173 | 7.62 (inactive) | 2.35 (inactive) | 1.59 (inactive) | 1.28 (inactive) | 0.0621 | 1.68 (inactive) | 0.615 (inactive) | 1.33
6 | CC(C)(C)OC(=O)CC[C@@]1(C(N)=O)N=C(c2ccc(OCCCO)cc2)O[C@@H]1c1ccccc1N=[N+]=[N-] | 0.672 | -0.858 (inactive) | 0.61 (inactive) | 0.204 (inactive) | -0.208 (inactive) | 1.12 | -0.0695 | 2.08 | 1.31 | -0.179 | 1.3 (inactive) | 0.224 | 30.8 (active) | 31.3 (active) | 2.05 (inactive) | 2.73 (inactive) | -0.207 | 1.57 (inactive) | -0.154 (inactive) | -1.44
7 | C=CCNC(=O)[C@@H]1[C@H]2C(=O)O[C@H](c3ccccc3)[C@H](c3ccccc3)N2[C@H](c2ccccc2OCCO)[C@@]12C(=O)N(C(=O)OCCOC)c1ccc(C#CCC(C(=O)OC)C(=O)OC)cc12 | 0.978 | -5.68 (inactive) | 0.0376 (inactive) | -0.195 (inactive) | -0.569 (inactive) | 1.63 | 0.86 | 0.612 | 1.56 | 2.04 | 0.0535 (inactive) | 1.51 | 1.78 (inactive) | 0.931 (inactive) | 0.222 (inactive) | 0.506 (inactive) | 0.273 | 0.793 (inactive) | 0.966 (inactive) | 1.07
8 | Cc1ccc(S[C@]2(C(=O)NCC(C)C)CC(=O)N(Cc3ccccc3)[C@@H]2c2ccc(CO)cc2)cc1 | -0.405 | -1.13 (inactive) | 0.459 (inactive) | -0.179 (inactive) | 0.98 (inactive) | -0.987 | -0.152 | -0.258 | -0.293 | -1.45 | -0.747 (inactive) | 0.171 | 2.36 (inactive) | 0.522 (inactive) | -0.111 (inactive) | 0.451 (inactive) | 0.138 | -0.336 (inactive) | 0.361 (inactive) | 0.499
9 | CCCC[C@H]1C[C@@H]1[C@@H]1N(P(=O)(c2ccccc2)c2ccccc2)[C@](CO)(c2ccccc2)CC12CC2 | 0.326 | -3.16 (inactive) | 0.76 (inactive) | -0.561 (inactive) | -1.24 (inactive) | 1.15 | 0.0403 | -0.57 | 0.515 | -1.36 | -2.52 (inactive) | 0.394 | 4.95 (inactive) | 0.761 (inactive) | 2.01 (inactive) | 0.985 (inactive) | 0.353 | -0.339 (inactive) | 1.08 (inactive) | -2.29
